Assay results taken from PubChem BioAssay (NCI).
About 79,000 compounds went through this panel and 15% of them were active in at least one assay; those are over-represented in the sample as a whole. A number with no mark means an inactive call. Calls of active or inactive are those of the source. No stated cut-off is given here; in the data, active means growth inhibition above about 70%; inactive means the rest.

assay: NCI Yeast Anticancer Drug Screen. Data for the sgs1 strain (AID 173);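 further: 0% = growth of vehicle-only control cultures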; settings: S. cerevisiae sgs1 mutant, at 1.2 µM, active compounds read high
Method in brief: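 A genetically defined yeast mutant is incubated with the test compound, and its growth is compared to that of the same strain given vehicle.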

**Q.** Which growth inhibition does the source give for CCOC(=O)C(Cc1c2ccccc2cc2ccccc12)(NC(C)=O)C(=O)OCC here?
**A.** -1%

**Q.** With O=[N+]([O-])/C=C/c1cc2ccc3ccccc3c2[nH]1 as the compound, how does the growth inhibition read?
**A.** 39%

**Q.** With O=S1(=O)CCC2=CC(C(F)(F)F)=CC(C(F)(F)F)=CN21 as the compound, how does the growth inhibition read?
**A.** 51%

**Q.** Which growth inhibition does the source give for O=C(Cc1ccccc1)NNc1nc(NNC(=O)c2ccncc2)nc(Nc2ccc([N+](=O)[O-])cc2)n1 here?
**A.** 10%

**Q.** With CCCCS/C(=C(/C#N)C(N)=O)c1cc2c([nH]1)CCCC2 as the compound, how does the growth inhibition read?
**A.** 12%

**Q.** Which growth inhibition does the source give for O=C(O)c1ccccc1C(=O)OC1CCc2ccccc2C1 (stereo unspecified) here?
**A.** -4%

**Q.** For CCOC(=O)/C(=C\c1cccc(C)c1)C(C)=O, which growth inhibition is on record?
**A.** 22%

**Q.** With NC(=S)N/N=C1\c2ccccc2CCC1CCC1(O)CCc2ccccc2C1=O (stereo unspecified) as the compound, how does the growth inhibition read?
**A.** 34%

**Q.** For Cc1cccc2c(Cl)c3cccc(C)c3nc12, which growth inhibition is on record?
**A.** -3%

**Q.** Which growth inhibition does the source give for CC(C)OC(=O)NNc1c(Cl)cc(Cl)cc1Cl here?
**A.** -3%

**Q.** Which growth inhibition does the source give for Nc1ccc2c(c1)C(=O)c1c(F)cccc1-2 here?
**A.** -2%

**Q.** Which growth inhibition does the source give for N#CSCC1COc2ccccc2O1 (stereo unspecified) here?
**A.** -46%

**Q.** Which growth inhibition does the source give for Cc1ccc(S(=O)(=O)NC(=O)C2C(=O)CC3(CCCCC3)CC2=O)cc1 here?
**A.** -12%

**Q.** Which growth inhibition does the source give for CC1=NN(C(=O)c2ccccc2O)C(=O)/C1=C/c1ccco1 here?
**A.** 7%

same assay, conditions: S. cerevisiae sgs1 mutant, at 3.7 µM, active compounds read high

**Q.** Which growth inhibition does the source give for CC(CN(C)C)C(=O)/C=C/c1ccc(Cl)c(Cl)c1 (stereo unspecified) here?
**A.** 9%

**Q.** Which growth inhibition does the source give for NC(=S)N1N=C2c3ccccc3CC[C@H]2[C@@H]1c1ccc(Cl)cc1 here?
**A.** 33%

**Q.** With C/C(=N/NC(=S)Nc1ccccc1C)c1ccccn1 as the compound, how does the growth inhibition read?
**A.** -5%

**Q.** With O=C1/C(=C/c2ccc(Cl)c(Cl)c2)CNC/C1=C\c1ccc(Cl)c(Cl)c1 as the compound, how does the growth inhibition read?
**A.** 33%

**Q.** Which growth inhibition does the source give for CC(C)OP(=O)(OC(C)C)C(=NCCO)NNc1ccc([N+](=O)[O-])cc1 here?
**A.** 39%

**Q.** For CC(C)(CN1CCCCC1)C(=O)CC(SCCS(=O)(=O)O)c1ccccc1 (stereo unspecified), which growth inhibition is on record?
**A.** 6%

**Q.** With COC1=CCC23C(=O)C=CC(=O)C2(C1)C(=O)c1ccccc1C3=O (stereo unspecified) as the compound, how does the growth inhibition read?
**A.** -6%

**Q.** With c1ccc2nc3c(nc2c1)sc1ccccc13 as the compound, how does the growth inhibition read?
**A.** 20%

**Q.** Which growth inhibition does the source give for O=C1c2ccccc2-c2ccc(N=Cc3ccccc3)cc21 here?
**A.** -11%

**Q.** Which growth inhibition does the source give for CNC(=S)N/N=C(/C)CCC/C(C)=N/NC(=S)NC here?
**A.** 24%

**Q.** Which growth inhibition does the source give for Nc1ccc(/C=C/c2ccc3cccnc3c2)cc1 here?
**A.** 1%

**Q.** Which growth inhibition does the source give for COc1ccc2c3c1OC(C)C31CC(=O)CCC1CC2 (stereo unspecified) here?
**A.** -6%

**Q.** With CCOC(=O)Nc1ccc(C)c(NC(=O)OCC)c1 as the compound, how does the growth inhibition read?
**A.** 6%

**Q.** Which growth inhibition does the source give for CCN(CC)CCNc1ccc2nc(C)n3c4ccc(OC)cc4c(=O)c1c23 here?
**A.** 27%

**Q.** Which growth inhibition does the source give for O=C(c1cc(=O)c2ccc(O)cc2o1)c1ccc(Cl)cc1Cl here?
**A.** -14%

**Q.** With CCCNC(=O)OCc1c(COC(=O)NCCC)c(-c2ccc(Cl)c(Cl)c2)n2c1CCC2 as the compound, how does the growth inhibition read?
**A.** 4%

**Q.** Which growth inhibition does the source give for O=C(Cc1ccccc1)NN1C(=O)C(Cl)C1c1cc(Br)cc(Br)c1O (stereo unspecified) here?
**A.** 30%

**Q.** For CCOC(=O)C(Cc1c2ccccc2cc2ccccc12)(NC(C)=O)C(=O)OCC, which growth inhibition is on record?
**A.** 1%

**Q.** For O=[N+]([O-])/C=C/c1cc2ccc3ccccc3c2[nH]1, which growth inhibition is on record?
**A.** 72% (active)

**Q.** For O=S1(=O)CCC2=CC(C(F)(F)F)=CC(C(F)(F)F)=CN21, which growth inhibition is on record?
**A.** 67%

**Q.** With O=C(Cc1ccccc1)NNc1nc(NNC(=O)c2ccncc2)nc(Nc2ccc([N+](=O)[O-])cc2)n1 as the compound, how does the growth inhibition read?
**A.** 32%

**Q.** With CCCCS/C(=C(/C#N)C(N)=O)c1cc2c([nH]1)CCCC2 as the compound, how does the growth inhibition read?
**A.** 17%

**Q.** With O=C(O)c1ccccc1C(=O)OC1CCc2ccccc2C1 (stereo unspecified) as the compound, how does the growth inhibition read?
**A.** -4%

**Q.** With CCOC(=O)/C(=C\c1cccc(C)c1)C(C)=O as the compound, how does the growth inhibition read?
**A.** 51%

**Q.** For NC(=S)N/N=C1\c2ccccc2CCC1CCC1(O)CCc2ccccc2C1=O (stereo unspecified), which growth inhibition is on record?
**A.** 34%

**Q.** For Cc1cccc2c(Cl)c3cccc(C)c3nc12, which growth inhibition is on record?
**A.** -5%

**Q.** For CC(C)OC(=O)NNc1c(Cl)cc(Cl)cc1Cl, which growth inhibition is on record?
**A.** -2%

**Q.** With Nc1ccc2c(c1)C(=O)c1c(F)cccc1-2 as the compound, how does the growth inhibition read?
**A.** 0%

**Q.** For N#CSCC1COc2ccccc2O1 (stereo unspecified), which growth inhibition is on record?
**A.** -42%

**Q.** Which growth inhibition does the source give for Cc1ccc(S(=O)(=O)NC(=O)C2C(=O)CC3(CCCCC3)CC2=O)cc1 here?
**A.** -8%

**Q.** With CC1=NN(C(=O)c2ccccc2O)C(=O)/C1=C/c1ccco1 as the compound, how does the growth inhibition read?
**A.** 44%

same assay, conditions: S. cerevisiae sgs1 mutant, at 11.0 µM, active compounds read high

**Q.** With CC(CN(C)C)C(=O)/C=C/c1ccc(Cl)c(Cl)c1 (stereo unspecified) as the compound, how does the growth inhibition read?
**A.** 25%

**Q.** For NC(=S)N1N=C2c3ccccc3CC[C@H]2[C@@H]1c1ccc(Cl)cc1, which growth inhibition is on record?
**A.** 46%

**Q.** For C/C(=N/NC(=S)Nc1ccccc1C)c1ccccn1, which growth inhibition is on record?
**A.** -5%

**Q.** For O=C1/C(=C/c2ccc(Cl)c(Cl)c2)CNC/C1=C\c1ccc(Cl)c(Cl)c1, which growth inhibition is on record?
**A.** 49%

**Q.** For CC(C)OP(=O)(OC(C)C)C(=NCCO)NNc1ccc([N+](=O)[O-])cc1, which growth inhibition is on record?
**A.** 71% (active)

**Q.** Which growth inhibition does the source give for CC(C)(CN1CCCCC1)C(=O)CC(SCCS(=O)(=O)O)c1ccccc1 (stereo unspecified) here?
**A.** 7%

**Q.** For COC1=CCC23C(=O)C=CC(=O)C2(C1)C(=O)c1ccccc1C3=O (stereo unspecified), which growth inhibition is on record?
**A.** 24%

**Q.** For c1ccc2nc3c(nc2c1)sc1ccccc13, which growth inhibition is on record?
**A.** 43%

**Q.** With O=C1c2ccccc2-c2ccc(N=Cc3ccccc3)cc21 as the compound, how does the growth inhibition read?
**A.** -4%

**Q.** For CNC(=S)N/N=C(/C)CCC/C(C)=N/NC(=S)NC, which growth inhibition is on record?
**A.** 65%

**Q.** Which growth inhibition does the source give for Nc1ccc(/C=C/c2ccc3cccnc3c2)cc1 here?
**A.** 3%

**Q.** For COc1ccc2c3c1OC(C)C31CC(=O)CCC1CC2 (stereo unspecified), which growth inhibition is on record?
**A.** -8%

**Q.** With CCOC(=O)Nc1ccc(C)c(NC(=O)OCC)c1 as the compound, how does the growth inhibition read?
**A.** 12%

**Q.** For CCN(CC)CCNc1ccc2nc(C)n3c4ccc(OC)cc4c(=O)c1c23, which growth inhibition is on record?
**A.** 26%

**Q.** Which growth inhibition does the source give for O=C(c1cc(=O)c2ccc(O)cc2o1)c1ccc(Cl)cc1Cl here?
**A.** 60%

**Q.** With CCCNC(=O)OCc1c(COC(=O)NCCC)c(-c2ccc(Cl)c(Cl)c2)n2c1CCC2 as the compound, how does the growth inhibition read?
**A.** 11%

**Q.** For O=C(Cc1ccccc1)NN1C(=O)C(Cl)C1c1cc(Br)cc(Br)c1O (stereo unspecified), which growth inhibition is on record?
**A.** 92% (active)

**Q.** Which growth inhibition does the source give for CCOC(=O)C(Cc1c2ccccc2cc2ccccc12)(NC(C)=O)C(=O)OCC here?
**A.** -1%

**Q.** With O=[N+]([O-])/C=C/c1cc2ccc3ccccc3c2[nH]1 as the compound, how does the growth inhibition read?
**A.** 89% (active)

**Q.** With O=S1(=O)CCC2=CC(C(F)(F)F)=CC(C(F)(F)F)=CN21 as the compound, how does the growth inhibition read?
**A.** 80% (active)

**Q.** Which growth inhibition does the source give for O=C(Cc1ccccc1)NNc1nc(NNC(=O)c2ccncc2)nc(Nc2ccc([N+](=O)[O-])cc2)n1 here?
**A.** 63%

**Q.** Which growth inhibition does the source give for CCCCS/C(=C(/C#N)C(N)=O)c1cc2c([nH]1)CCCC2 here?
**A.** 18%

**Q.** With O=C(O)c1ccccc1C(=O)OC1CCc2ccccc2C1 (stereo unspecified) as the compound, how does the growth inhibition read?
**A.** -3%

**Q.** For CCOC(=O)/C(=C\c1cccc(C)c1)C(C)=O, which growth inhibition is on record?
**A.** 84% (active)

**Q.** For NC(=S)N/N=C1\c2ccccc2CCC1CCC1(O)CCc2ccccc2C1=O (stereo unspecified), which growth inhibition is on record?
**A.** 63%

**Q.** Which growth inhibition does the source give for Cc1cccc2c(Cl)c3cccc(C)c3nc12 here?
**A.** -4%

**Q.** Which growth inhibition does the source give for CC(C)OC(=O)NNc1c(Cl)cc(Cl)cc1Cl here?
**A.** 0%

**Q.** Which growth inhibition does the source give for Nc1ccc2c(c1)C(=O)c1c(F)cccc1-2 here?
**A.** 0%

**Q.** For N#CSCC1COc2ccccc2O1 (stereo unspecified), which growth inhibition is on record?
**A.** -8%

**Q.** For Cc1ccc(S(=O)(=O)NC(=O)C2C(=O)CC3(CCCCC3)CC2=O)cc1, which growth inhibition is on record?
**A.** 4%

**Q.** With CC1=NN(C(=O)c2ccccc2O)C(=O)/C1=C/c1ccco1 as the compound, how does the growth inhibition read?
**A.** 67%
